# The list is not random: actives were taken first. Their share in the collection is about 3%.
# mTORC1 inh: mTORC1 pathway inhibition measured by phospho-rpS6 | AID 493208 | Potency, µM (highest dose often 38.3 µM), hits mostly inhibitors | 44,000 tested, 0.78% active | Tsc2-/- p53-/- MEF, phospho-rpS6 immunofluorescence/PI, 24 h; further: nearly all actives have a fitted effect of over 50% in size
#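 Read-out: phospho-S6 Alexa-488 intensity over PI intensity per well, scored as % active cells using thresholds from rapamycin (7.5 nM) and DMSO controls. Tsc2-/-, p53-/- MEFs exposed to compound for 24 h; PI cell count recorded as viability.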
# S16 F2sN tox: S16 Schwann cell cytotoxicity | AID 1508642 | 43,000 tested, 0.48% active | S16 Pmp22-F2sN Schwann cells viability, CellTiter-Glo, 24 h | Potency, µM (highest dose often 57.5 µM), most hits filed as cytotoxic; further: nearly all actives have a fitted effect of over 65% in size
#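 Luminescence from CellTiter-Glo, read by CCD camera after a 15 min room-temperature incubation, served as the viability signal. Reporter Schwann cells (S16 Pmp22-F2sN) had been treated with pin-transferred compounds for 24 h at 37C.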
# PMP22 txn prim: modulates PMP22 transcription in S16 Schwann cells; S16 Pmp22-F2sN Schwann cells (luciferase reporters placed in the Pmp22 gene), FLuc/NLuc coincidence luminescence, 24 h; Potency, µM (titrated, usually from 57.5 µM), usual class: inhibitors; 43,000 tested, 2% active; AID 1508649; active means clear falling dose curves in both reporters; inconclusive means both reporters move, but less clearly or upward; inactive means either reporter flat; the % is the NLuc reporter signal
#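 Transcriptional readout in edited S16(c9) cells: two luciferases reported from the Pmp22 locus, measured in turn after 24 h compound incubation.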
# p53null 39C tox: selectivity test: cytotoxicity in p53 null cells, nonpermissive temperature; H1299 p53-null (neo) cells, 39C, ATPlite viability, 24 h; Potency, µM (highest dose often 46.1 µM), most hits filed as cytotoxic; 55,000 tested, 0.97% active; further: nearly all actives have a fitted effect of over 50% in size
#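 Temperature-shift cytotoxicity format: compound titrations on p53-null or A138V-expressing H1299 cells held 24 hr at 39C, cell ATP then measured, AC50 from Hill model.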
# p53null 32C kill: selectivity test: cytotoxicity in p53 null cells, permissive temperature; H1299-neo p53 null cells, ATP luminescence, 24 h, 32C; Potency, µM (series often up to 46.1 µM), most hits filed as cytotoxic; 55,000 tested, 0.62% active; AID 903; further: nearly all actives have a fitted effect of over 55% in size
#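 ATP-content luminescence in p53-null H1299-neo cells after 24 h compound exposure (up to 46 uM) at 32C permissive temperature; 0% and 100% killing set by DMSO and 100 uM tamoxifen; Hill-equation AC50.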
# OvCa metastasis: ovarian cancer metastasis inhibition, 3D TME model. 46,000 tested, 0.1% active. SKOV3ip1-GFP adhesion/invasion on 3D omental model, fluorescence. Potency, µM (top dose mostly 45.8 µM), actives largely listed as inhibitors; further: nearly all actives have a fitted effect of over 65% in size
#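 Primary human omental fibroblast/mesothelial 3D culture pre-formed 48 h. SKOV3ip1-GFP cells added with compounds (0.36-46 umol/L), incubated 2 h RT/16 h 37 C, fixed; GFP cells quantified at 488/509 nm.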
# Numbers stand for hits; i = inactive; ? = inconclusive; nt = no result given; [ ] = remark or other dose. Unless noted, the call rests on the fitted dose curve; in most records, active means well fitted curve in the direction sought with a large enough effect; inconclusive means small, poorly fitted or top-dose-only effect, or another doubt; inactive means no such curve, though single readings can be large; an effect the other way counts as inactive or inconclusive.
SMILES,mTORC1 inh,S16 F2sN tox,PMP22 txn prim,p53null 39C tox,p53null 32C kill,OvCa metastasis
CC[C@@H]1C(=O)N(C)c2cnc(Nc3ccc(C(=O)NC4CCN(C)CC4)cc3OC)nc2N1C1CCCC1,nt,nt,nt,nt,nt,i
Cc1ccc(S(=O)(=O)NCCc2nnc3ccc(SCc4ccccc4C)nn23)cc1,i,i,i,15.8µM,i,i
CCc1ccc(NC(=O)Nc2ccccc2OCc2cc(=O)n3ccccc3n2)cc1,i,i,?,2µM,?,i
Cc1cc(S(=O)(=O)Nc2ccc(O)c(Sc3nc4ccccc4s3)c2)ccc1Cl,i,?,?,i,i,i
COc1cc(CN2CCc3nc(N4CCN(c5ccccn5)CC4)ncc3C2)cc(OC)c1OC,i,11µM,8.9µM,i,i,i
O=C(C=Cc1cccc(S(=O)(=O)Nc2ccccc2)c1)NO,nt,nt,nt,nt,nt,i
CCc1nn2c(=O)cc(COC(=O)c3ccccc3NC(=O)COc3ccccc3C)nc2s1,i,i,i,i,i,i
COc1ccc(N2CCN(C(=O)c3nc(SC)ncc3Cl)CC2)cc1,i,i,i,i,i,i
CC(C)Cc1ccc(S(=O)(=O)N2CCC(c3ccncc3)CC2)cc1,18.5µM,?,?,?,?,?
CCCCN(C)CCCNC(=O)C1CCN(c2nc3ccc(CC)cc3s2)CC1,18µM,?,?,13µM,?,?
O=C(Nc1ccccn1)c1cc2ccccc2o1,nt,nt,nt,5µM,4µM,nt
O=C(Nc1ccc2nc(-c3ccco3)[nH]c2c1)c1cccs1,nt,nt,nt,10µM,7.1µM,nt
CCc1ccc(OCC(=O)N(Cc2ccc(C)cc2)Cc2ccco2)cc1,4.1µM,i,?,i,i,i
CCOc1cc(CNCCSc2nnnn2C)ccc1OCc1ccc(Cl)cc1Cl,?,?,?,15.8µM,?,?
CCOc1ccc(N/C=C/C(=O)c2ccccc2)c([N+](=O)[O-])c1,nt,nt,nt,nt,6.3µM,nt
CCN(CC)CCNC(=O)c1ccc2c(=O)n3nc(Nc4cccc(Cl)c4C)sc3nc2c1,i,?,?,20µM,?,?
Cc1ccc(Cl)cc1NC(=O)c1cc(-c2ccc3c(c2)OCCO3)on1,i,i,i,?,?,i
NC(=O)Nc1cc(-c2ccc(CN3CCOCC3)cc2)sc1C(N)=O,nt,nt,nt,nt,nt,i
Cc1c(Cl)cccc1-c1ccc(C(=O)Nc2ccc3oc(-c4cccnc4)nc3c2)o1,13µM,i,i,i,i,?
CN(C)c1ccc(C(=O)Nc2cccc(-c3nc4cccnc4s3)c2)cc1,i,i,?,i,i,i
Cc1ccc(Nc2c3c(nc4nncn24)CCC3)cc1,i,i,?,i,i,i
Cc1ccc(C)c(CN2CCC(CNC(=O)Nc3ccc(Br)cc3F)CC2)c1,?,28.2µM,?,?,i,?
CC(C(=O)NCc1cccc(Br)c1)n1ncn2cccc2c1=O (centres undefined),0.58µM,i,i,13µM,?,i
Cc1ccc(-n2ncc3c(Nc4cccc(Cl)c4)ncnc32)c(C)c1,i,i,i,i,i,10µM
COc1ccc2cc(CNc3ccccc3)c(=O)n(CC(=O)Nc3ccc(C)cc3C)c2c1,7.4µM,i,i,i,i,i
SMILES,mTORC1 inh,S16 F2sN tox,PMP22 txn prim,p53null 39C tox,p53null 32C kill,OvCa metastasis
O=C(NCC(c1cccnc1)N1CCc2ccccc2C1)C(=O)Nc1ccccc1 (centres undefined),i,i,i,i,i,i
CCS(=O)(=O)c1ncc(Cl)c(C(=O)N2CCN(c3ccc(OC)cc3)CC2)n1,3.3µM,7.9µM,6.6µM,?,?,?
Cc1ccc(N(CC(=O)N2CCN(c3cccc(Cl)c3)CC2)S(=O)(=O)c2c(C)noc2C)cc1,i,i,?,i,i,i
CO[C@H]1/C=C\O[C@@]2(C)Oc3c(C)c(O)c4c(O)c(c5c(nc6cc(C)ccn65)c4c3C2=O)NC(=O)C(C)=CC=C[C@H](C)[C@H](O)[C@@H](C)[C@@H](O)[C@@H](C)[C@H](OC(C)=O)[C@H]1C,nt,nt,nt,nt,nt,i
O=C(C=CC=Cc1ccc2c(c1)OCO2)N1CCCCC1,nt,nt,nt,nt,nt,i
CCCCc1c(C)nc2c(-c3ccc(Cl)cc3)c(C)[nH]n2c1=O,i,5µM,11µM,nt,nt,i
Cc1c(C(=O)N(C)C)sc2c1c(=O)n(-c1ccc(F)cc1)c(=O)n2Cc1cc(=O)n2ccccc2n1,i,i,i,i,i,i
CC1CCN(c2ccc(-c3cccc(NS(=O)(=O)c4ccc(F)cc4F)c3)nn2)CC1,i,nt,nt,10µM,10µM,i
CN(C)CCN1C(=O)c2cccc3cc(N)cc(c23)C1=O,nt,nt,nt,nt,nt,i
COc1ccc(CCC(=O)c2c(O)cc(O[C@@H]3O[C@H](CO)[C@@H](O)[C@H](O)[C@@H]3O[C@@H]3O[C@@H](C)[C@H](O)[C@@H](O)[C@@H]3O)cc2O)cc1O,nt,nt,nt,nt,nt,i
C[C@]12CC[C@@H]3c4ccc(O)cc4CC[C@H]3[C@H]1[C@@H](O)[C@@H](O)[C@H]2O,nt,nt,nt,nt,nt,i
CCOc1cc(CNc2ccc(O)cc2)cc(Cl)c1OCc1ccccc1,?,8.91µM,?,?,i,i
c1ccc(-c2oc3ncnc(NC[C@@H]4CCCO4)c3c2-c2ccccc2)cc1,nt,nt,nt,nt,nt,i
C#C[C@]1(O)CC[C@H]2[C@H]3CCc4cc(OC)ccc4[C@H]3CC[C@@]21C,nt,nt,nt,nt,nt,i
CCOC(=O)c1cccc(NC(=O)c2cc3ccccn3n2)c1,i,nt,nt,10µM,12.6µM,i
N#CC[C@H](C1CCCC1)n1cc(-c2ncnc3[nH]ccc23)cn1,nt,nt,nt,nt,nt,i
O=C(Nc1ccc(Br)cc1)c1ccc(F)c(S(=O)(=O)NC2CCCCCC2)c1,i,?,?,i,i,?
COc1ccccc1-c1cc(C(F)(F)F)nc(S(=O)(=O)CCCC(=O)Nc2cc(OC)c(OC)c(OC)c2)n1,i,i,i,?,?,i
Cc1ccccc1Nc1c(-c2ccc(N3CCOCC3)cc2)nc2ccccn12,?,i,i,0.32µM,1.6µM,i
CC(C)c1noc(N2CCC(COc3ccc(-c4ccc(S(C)(=O)=O)cc4)nc3)CC2)n1,nt,nt,nt,nt,nt,i
CC[C@]1(O)C[C@H]2CN(CCC3=c4ccccc4=N[C]3[C@@](C(=O)OC)(c3cc4c(cc3OC)N(C)[C@H]3[C@@](O)(C(N)=O)[C@H](O)[C@]5(CC)C=CCN6CC[C@]43[C@@H]65)C2)C1,nt,nt,nt,nt,nt,i
CN(CC(=O)N(Cc1ccc(C2CCCCC2)cc1)c1ccc(C(=O)O)c(O)c1)S(=O)(=O)c1c(F)c(F)c(F)c(F)c1F,nt,nt,nt,nt,nt,i
Clc1ccc2c(N3CCN(CCCN4CCN(c5ccnc6cc(Cl)ccc56)CC4)CC3)ccnc2c1,nt,nt,nt,nt,nt,i
CCOc1ccccc1NC(=O)c1c(NCc2sccc2C)sc2c1CCC(C)C2 (centres undefined),15µM,i,?,i,i,i
Cn1cncc1[C@@](N)(c1ccc(Cl)cc1)c1ccc2c(c1)c(-c1cccc(Cl)c1)cc(=O)n2C,nt,nt,nt,nt,nt,i
O=C(Nc1ccc2oc(-c3cc(Br)ccc3Cl)nc2c1)c1cc2ccccc2o1,4.1µM,?,?,?,i[9.22 µM],?
Cc1ccc(O)c(C(CC(=O)NCC2(c3ccccc3)CCCC2)c2ccccc2)c1 (centres undefined),18.5µM,?,?,?,?,?

# Source: PubChem (National Center for Advancing Translational Sciences (NCATS))
